Test results from PubChem BioAssay (NCATS).
Inconclusive results are not listed. Where a call stands in place of a potency, no number is given. Active and inactive are the calls of the source. The call rests on the fitted dose curve; in most records, active means well fitted curve in the direction sought with a large enough effect; inconclusive means small, poorly fitted or top-dose-only effect, or another doubt; inactive means no such curve, though single readings can be large; an effect the other way counts as inactive or inconclusive.

Assays:
[1] = MultiTox-Fluor Cytotoxicity Assay - LYMP1-003 - Live Cells (AID 962);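 further: cells exposed to compound for 16 hours at 37 °C; cytotoxic hits lower the live-cell protease signal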
How it was run: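 Live-cell protease activity (GF-AFC substrate, 405/510 nm, 60 min at room temperature) after 16 h, 37 C compound exposure of human lymphoblastoid LYMP1-003 cells; concentration-response fitted to the Hill equation for AC50.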

[2] = Cell Viability - LYMP1-003 - Assay at 24 hr (AID 963)
How it was run: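 Concentration-response qHTS: ATP loss measured by CellTiter-Glo luminescence after 24 h compound exposure at 37 C. Cells were LYMP1-003 human lymphoblastoid, 2500 per well. AC50 derived via standard Hill equation modeling.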

[3] = Cell Viability - LYMP2-003 (AID 965);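 further: cells exposed to compounds for 24 h before reading; nearly all actives have a fitted effect of over 50% in size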
How it was run: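 qHTS, human lymphoblastoid line, 2500 cells/well, complete medium. 24 h drug, 37 C. ATP-based luminescent readout; Hill-fit AC50.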

[4] = Cell Viability - LYMP2-005 (AID 967); further: series mostly up to about 92 µM
How it was run: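 Luciferase-based ATP quantitation served as the viability measure in human lymphoblastoid LYMP2-005 cells exposed to test compounds for 24 h at 37 C in complete culture medium. Potency (AC50) was obtained by fitting concentration-response curves with the Hill equation.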

[5] = Cell Viability - LYMP2-011 (AID 969); further: nearly all actives have a fitted effect of over 60% in size
How it was run: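 Cytotoxicity qHTS with ATP content as read-out: lymphoblastoid cells (2500/well) exposed to compound for 24 h at 37 C, then luciferase luminescence measured. Concentration-response data fitted with the standard Hill equation to give AC50.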

[6] = Cell Viability - LYMP2-013 (AID 970); further: series mostly up to about 92 µM; nearly all actives have a fitted effect of over 55% in size
How it was run: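 qHTS cytotoxicity: ATP-dependent luminescence (CellTiter-Glo, 30 min room temperature) read after 24 h compound exposure at 37 C of 2500 LYMP2-013 lymphoblastoid cells per well. Concentration-response fitted with Hill equation to give AC50.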

[7] = Cell Viability - LYMP2-019 (AID 973); further: nearly all actives have a fitted effect of over 55% in size
How it was run: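 AC50 values come from Hill-equation fits of luminescent intracellular ATP (CellTiter-Glo, 30 min, room temperature) following 24 h compound exposure at 37 C. Cells: LYMP2-019 lymphoblastoid line, 2500 per well, in complete culture medium.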

[8] = Cell Viability - LYMP2-021 (AID 974); further: nearly all actives have a fitted effect of over 55% in size
How it was run: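 AC50 values come from Hill-equation fits to CellTiter-Glo luminescence (ATP content), read after 24 hour compound exposure at 37 C of 2500 LYMP2-021 lymphoblastoid cells/well; tetraoctylammonium bromide as positive control.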

[9] = Cell Viability - LYMP2-023 (AID 975);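 further: cellular ATP measured by luciferase luminescence as viability proxy; series mostly up to about 92 µM; nearly all actives have a fitted effect of over 55% in size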
How it was run: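 Intracellular ATP, read by CellTiter-Glo luminescence, reports viability after 24 hr compound exposure at 37 C. 2500 lymphoblastoid cells/well (LYMP2-023) seeded 5 hr beforehand; Hill fits give AC50; positive control tetraoctylammonium bromide.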

[10] = Cell Viability - LYMP2-025 (AID 976); further: series mostly up to about 92 µM
How it was run: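 Cytotoxicity read as loss of intracellular ATP (luciferase luminescence) after 24 h compound treatment at 37 C. Uses LYMP2-025 lymphoblastoid cells in 1536-well format; Hill-equation modelling gives AC50; tetraoctylammonium bromide as positive control.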

[11] = Cell Viability - LYMP2-002 (AID 977); further: series mostly up to about 92 µM
How it was run: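 Human lymphoblastoid cells (2500/well) in complete medium were preincubated 5 hr at 37 C, then exposed to compounds for 24 hr at 37 C. Intracellular ATP was read by CellTiter-Glo luminescence; AC50 came from Hill-equation concentration-response fits.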

[12] = Cell Viability - LYMP2-014 (AID 983); further: series mostly up to about 92 µM; nearly all actives have a fitted effect of over 50% in size
How it was run: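 Intracellular ATP loss, read by luciferase luminescence, measures acute cytotoxicity after 24 h compound exposure of lymphoblastoid LYMP2-014 cells (2500/well, 37 C). Concentration-response data fitted to the Hill equation for AC50.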

[13] = Cell Viability - LYMP1-003 - Assay at 40 hr (AID 964); further: nearly all actives have a fitted effect of over 60% in size; further: potency means the concentration at half of the fitted maximal effect
How it was run: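 Viability is taken as cellular ATP, read by CellTiter-Glo luminescence after 40 h of compound exposure at 37 C. Cells: human lymphoblastoid line LYMP1-003 at 2500/well; AC50 values derived by Hill-equation fitting of concentration-response data.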

[14] = Cell Viability - LYMP2-015 (AID 971); further: nearly all actives have a fitted effect of over 55% in size
How it was run: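 Cytotoxicity readout: decrease in intracellular ATP (CellTiter-Glo luminescence) in 2500 LYMP2-015 lymphoblastoid cells/well after 24 h compound exposure at 37 C. Concentration-response data fitted with the standard Hill equation to give AC50.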

[15] = Cell Viability - LYMP2-017 (AID 972)
How it was run: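 CellTiter-Glo luminescence (cellular ATP, 30 min RT) measured cytotoxicity after 24 hr compound treatment at 37 C. Cells were a human lymphoblastoid line, LYMP2-017, plated at 2500/well and incubated 5 hr first; concentration-response fitted with Hill equation for AC50.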

[16] = Cell Viability - LYMP2-006 (AID 978); further: series mostly up to about 92 µM; nearly all actives have a fitted effect of over 60% in size
How it was run: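 In this cytotoxicity screen, the human lymphoblastoid line grew in complete medium with test compounds for 24 hr at 37 C. Cellular ATP served as the viability signal.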

[17] = Cell Viability - LYMP2-007 (AID 979);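 further: cells exposed to compound for 24 h before reading; nearly all actives have a fitted effect of over 60% in size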
How it was run: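 AC50 values come from Hill-equation fits of luminescent intracellular ATP (CellTiter-Glo, 30 min, room temperature) following 24 h compound exposure at 37 C. Cells: LYMP2-007 lymphoblastoid line, 2500 per well, in complete culture medium.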

[18] = Cell Viability - LYMP2-008 (AID 980); further: nearly all actives have a fitted effect of over 60% in size
How it was run: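 Cytotoxicity determined from ATP-dependent luciferase luminescence (CellTiter-Glo) following 24 h compound exposure of human lymphoblastoid LYMP2-008 cells at 37 C. Concentration-response data fitted to the Hill equation to give AC50.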

[19] = Cell Viability - LYMP2-010 (AID 981); further: nearly all actives have a fitted effect of over 55% in size
How it was run: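 CellTiter-Glo ATP luminescence measured cytotoxicity after 24 h compound exposure at 37 C. LYMP2-010 cells were seeded at 2500/well, with tetraoctylammonium bromide as control; concentration-response curves gave AC50 values by the Hill equation.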

[20] = Cell Viability - LYMP2-012 (AID 982)

| Compound | outcome [1] | outcome [2] | outcome [3] | outcome [4] | outcome [5] | outcome [6] | outcome [7] | outcome [8] | outcome [9] | outcome [10] | outcome [11] | outcome [12] | Potency [13] | outcome [14] | outcome [15] | outcome [16] | outcome [17] | outcome [18] | outcome [19] | outcome [20] |
| --- | --- | --- | --- | --- | --- | --- | --- | --- | --- | --- | --- | --- | --- | --- | --- | --- | --- | --- | --- | --- |
| O=c1[nH]cc(F)c(=O)[nH]1 | inactive | inactive | inactive | inactive | inactive | inactive | inactive | inactive | inactive | inactive | inactive | inactive |  |  |  |  |  |  |  |  |
| Cn1c(=O)c2[nH]cnc2n(C)c1=O | inactive | inactive | inactive | inactive | inactive | inactive | inactive | inactive | inactive |  | inactive | inactive | inactive | inactive | inactive | inactive | inactive | inactive | inactive | inactive |
| NCCS(=O)(=O)O | inactive | inactive | inactive | inactive | inactive | inactive | inactive | inactive | inactive | inactive | inactive | inactive | inactive | inactive | inactive | inactive | inactive | inactive | inactive | inactive |
| CC(COc1ccccc1)N(CCCl)Cc1ccccc1 (stereo not given) | inactive | inactive | inactive | inactive |  |  |  |  |  |  |  |  | inactive |  |  |  |  |  |  |  |
| Cc1ccc(-c2cc(C(F)(F)F)nn2-c2ccc(S(N)(=O)=O)cc2)cc1 | inactive | inactive | inactive | inactive | inactive | inactive | inactive | inactive | inactive | inactive | inactive | inactive | inactive | inactive | inactive | inactive | inactive | inactive | inactive | inactive |
| CC(C)C(=O)Nc1ccc([N+](=O)[O-])c(C(F)(F)F)c1 | inactive | inactive | inactive | inactive | inactive |  |  | inactive | inactive | inactive | inactive | inactive | inactive | inactive | inactive | inactive | inactive | inactive | inactive | inactive |
| Cc1cn([C@H]2C[C@H](N=[N+]=[N-])[C@@H](CO)O2)c(=O)[nH]c1=O | inactive | inactive | inactive | inactive | inactive | inactive | inactive | inactive | inactive | inactive | inactive | inactive | inactive | inactive | inactive | inactive | inactive | inactive | inactive | inactive |
| COc1cc2c(c(OC)c1OC)-c1ccc(OC)c(=O)cc1[C@@H](NC(C)=O)CC2 |  |  |  |  |  | inactive |  |  | inactive | inactive |  |  | 20 nM (active) |  |  |  |  |  |  |  |
| CC(C)NCC(O)c1ccc(O)c(O)c1 (stereo not given) | inactive | inactive | inactive | inactive | inactive | inactive | inactive | inactive | inactive | inactive | inactive | inactive |  | inactive | inactive | inactive | inactive | inactive | inactive | inactive |
| Nc1c2c(nc3ccccc13)CCCC2 | inactive | inactive | inactive | inactive | inactive | inactive | inactive | inactive | inactive | inactive | inactive | inactive | inactive | inactive | inactive | inactive | inactive | inactive | inactive | inactive |
| Cc1cn([C@H]2C=C[C@@H](CO)O2)c(=O)[nH]c1=O | inactive | inactive | inactive | inactive | inactive | inactive | inactive | inactive | inactive | inactive | inactive | inactive | inactive | inactive | inactive | inactive | inactive | inactive | inactive | inactive |
| O=c1c(-c2ccc(O)cc2)coc2cc(O)cc(O)c12 | inactive | inactive | inactive | inactive | inactive | inactive | inactive | inactive | inactive | inactive | inactive | inactive | inactive | inactive | inactive | inactive | inactive | inactive |  | inactive |
| COc1ccc2[nH]cc(CCNC(C)=O)c2c1 | inactive | inactive | inactive | inactive | inactive | inactive | inactive | inactive | inactive | inactive | inactive | inactive | inactive | inactive | inactive | inactive | inactive | inactive | inactive | inactive |
| CCC1(c2ccccc2)C(=O)NCNC1=O | inactive | inactive | inactive | inactive | inactive | inactive | inactive | inactive | inactive | inactive | inactive | inactive | inactive | inactive | inactive | inactive | inactive | inactive | inactive | inactive |
| Cn1c(=O)c2c(ncn2C)n(C)c1=O | inactive | inactive | inactive | inactive | inactive | inactive | inactive | inactive | inactive | inactive | inactive | inactive | inactive | inactive | inactive | inactive | inactive | inactive | inactive | inactive |
| Nc1ccn([C@H]2CC[C@@H](CO)O2)c(=O)n1 | inactive | inactive | inactive | inactive | inactive | inactive | inactive | inactive | inactive | inactive | inactive | inactive | inactive | inactive | inactive | inactive | inactive | inactive | inactive | inactive |
| COc1ccc2c(c1)c(CC(=O)O)c(C)n2C(=O)c1ccc(Cl)cc1 | inactive | inactive | inactive | inactive | inactive | inactive | inactive | inactive | inactive | inactive | inactive | inactive | inactive | inactive | inactive | inactive | inactive | inactive | inactive | inactive |
| NS(=O)(=O)c1cc2c(cc1Cl)NCNS2(=O)=O | inactive | inactive | inactive | inactive | inactive | inactive | inactive | inactive | inactive | inactive | inactive | inactive | inactive | inactive | inactive | inactive | inactive | inactive | inactive | inactive |
| Clc1ccc(C(c2ccccc2Cl)C(Cl)Cl)cc1 (stereo not given) | inactive | inactive | inactive | inactive | inactive | inactive | inactive | inactive | inactive | inactive | inactive | inactive | inactive | inactive | inactive | inactive | inactive | inactive | inactive | inactive |
| N[C@@H](Cc1c[nH]c2ccc(O)cc12)C(=O)O | inactive | inactive | inactive | inactive | inactive | inactive | inactive | inactive | inactive | inactive | inactive | inactive | inactive | inactive | inactive | inactive | inactive | inactive | inactive | inactive |
| COc1ccc(CCN(C)CCCC(C#N)(c2ccc(OC)c(OC)c2)C(C)C)cc1OC (stereo not given) | inactive | inactive |  |  |  |  |  |  |  | inactive |  |  | inactive |  |  |  |  |  |  |  |
